Among all 65,000 compounds or so, about 2,100 (3.2%) showed an effect of 50% or more. The median lay at about -52%. The list comes from a sample in which strong results are over-represented; it also holds similar structures and randomly drawn compounds.

The test concerns Plasmodium falciparum. As to the kind of experiment: Screen against P. falciparum Asexual Blood Stage (ABS), at 5uM. It counts as functional, Dd2. Conditions: tested at 5 uM.
In the case of `CC(C)c1nccn1-c1cccc(C2CCCN(S(=O)(=O)N(C)C)C2)n1` (configuration not stated), the INHIBITION was -73.6%.
On to `O=c1ccc(-c2cccs2)nn1CN1CCN(c2ccccn2)CC1`, for which the INHIBITION is -115%.
Then `Cc1cnn(CCNCc2ccccc2OCc2ccncc2)c1`, with 40.5%; and `COc1cccc(N2CCN(CCC(=O)NC3CCCCC3)CC2)c1`, with -28.7%.
Then `N[C@@H]1c2ccccc2C2(CCN(c3cccc(C(F)(F)F)n3)CC2)[C@H]1O`, with -35.9%; and `OCC1COCCN(Cc2cc(C3CCCCC3)no2)C1` (configuration not stated), with -122%; and `CC(O)CN1CCC(CNCc2cccc(C(N)=O)c2)CC1` (configuration not stated), with -73.1%.
On to `CCCc1nc(N2CCCCCC2)c2c(n1)c(C)nn2CC`, for which the INHIBITION was 22.2%.
With `O=S(=O)(C1CC1)N1CCC2(COCc3cnc(NCC4CC4)nc32)C1` (configuration not stated), the INHIBITION is recorded as -35.7%.
Then `Cc1c[nH]nc1C1CCCN1Cc1ncc[nH]1` (configuration not stated), with 34.9%; and `CC(C)NC(=O)CCN1CCCC1c1cccc2c1OCCO2` (configuration not stated), with 53.4%.
With `Cc1cc(F)ccc1C(=O)N1C[C@@H]2COC[C@]2(CN(C)C)C1`, the INHIBITION is given as -31.2%.
Consider `CCN(CC)c1ccc(C2c3c(n[nH]c3C)N=C3COC(=O)C32)cc1` (configuration not stated), for which the INHIBITION amounted to -48.4%.
Then `NC(=O)NC(=O)CCN1CCCC1c1cccc2c1OCCO2` (configuration not stated), with 24.8%; and `O=C(Nc1cccc(C2SCCS2)c1)C1CCCN1c1nccs1` (configuration not stated), with 36.7%; and `N#Cc1cc(Cl)ccc1N1CCN(C(=O)C2CCC2)CC1`, with -75.4%.
In the case of `Cc1cnc(N2CCn3c(CN4CCOCC4)nnc3C2)nc1` it was -56.3%; in that of `CN1CCNCC(Cc2cnc3ccccc3c2)C1` (configuration not stated), -67.9%; in that of `Cc1ccc(-c2nccn2-c2ccc(OC3CCN(C)CC3)cc2)o1`, 55.1%.
Then `Cc1ccc2c(c1)CCC2NCc1c(C)nn(C)c1N1CCOCC1` (configuration not stated), with 64.2%; and `OCCCN1CCc2onc(C(c3ccccc3)c3ccccc3)c2C1`, with 49.4%.
Take `O=C(CC1CC1)N1CCO[C@H]2[C@H](OCCCn3cccn3)CC[C@@H]21`: the INHIBITION is reported as -14.6%.
In the case of `N#Cc1ccccc1N1CCN(C(=O)NCC(=O)N2CCCC2)CC1`, the INHIBITION is recorded as -1.82%.
In the case of `Cn1ccnc1CNC[C@H]1Cn2cc(-c3ccccc3)nc2CO1` it was 56.4%.
As to `Fc1cccc(N2CCCC3(CN(Cc4cccnc4)CCO3)C2)c1` (configuration not stated), the INHIBITION is recorded as 66%.
In the case of `O=C(c1cc(C2CC2)no1)N1C[C@@H]2CC[C@H]1CN(Cc1ccccn1)C2` it was 9.2%; in that of `Cc1cc(NCC2CC(=O)Nc3ccccc32)nc(C)n1` (configuration not stated), -151%; in that of `Cn1cc(C(=O)NCc2cn3c(n2)CN(C2CCOCC2)CC3)cn1`, -26.8%.
Then `Cc1nc(-c2ccc(F)cc2)cc(C2CCNCC2)n1`, with -33.4%.
Then `Cc1ccsc1-c1cccc(-c2ccn(CC3CCNC3)n2)c1` (configuration not stated), with 61.7%.
As for `CC(O)CNCc1c[nH]nc1-c1cc2ccccc2o1` (configuration not stated), the INHIBITION is on record as -15.3%.
Then `O=C(CNC(=O)c1cnccn1)Nc1ncc[nH]1`, with -51.8%; and `CC(C)Nc1nc(N2CCCC2)nc2c1CN(S(C)(=O)=O)CC2`, with 50.6%; and `CC(C)CC(=O)N1CC(=O)c2sc(Nc3ccc(F)cc3F)nc2C1`, with -30.6%.
In the case of `Cc1cc(C)c2cc(CNCc3ccccc3)c3nn(C)c(=O)n3c2c1` it was 65.4%.
Then `O=C(NCc1ccco1)c1cc(N2CC[C@@H](O)C2)ccn1`, with -217%.
`Fc1ccccc1CN1CCCC(NC2CCOCC2)C1` (configuration not stated): the INHIBITION was -11.9%.
Then `CC(C)(C)c1ncc(C(=O)NCc2ccccc2CN2CCCC2)s1`, with -23.4%; and `O=C(O)c1ccccc1-n1cnc(CN2CCc3ccccc32)c1`, with -68.5%.
Regarding `CCc1cnc(CNC(=O)NCCc2ccc(O)cc2)s1`, the INHIBITION is -13.3%.
With `O=C1NCc2ccccc2CC12CCCN(Cc1ccsc1)C2` (configuration not stated), the INHIBITION is given as 64.3%.
Then `CCS(=O)(=O)N1CCc2cc(C(=O)NC)c(NCC3CC3)nc2CC1`, with -28%.
In the case of `Cc1nn(CCO)c(C)c1CNC1CCOc2ccccc21` (configuration not stated) it was -36%; in that of `Fc1ccc(CN2CCc3ncnc(C4CCOC4)c3CC2)cc1` (configuration not stated), -78.8%; in that of `CCC(CN1CCOCC1)n1cncc1-c1ccc2c(c1)CCCN2C` (configuration not stated), 31.4%.
For `CCc1nc(CC(=O)N2CCn3c(C)nnc3C2)cs1`, the INHIBITION is reported as -18.3%.
Consider `CNC(=O)c1cccnc1N1CCC(Oc2ccc(F)cc2)CC1`, for which the INHIBITION worked out at -88.2%.
Take `Cc1nc(C2(O)CCCNCC2)sc1CCOc1ccc(F)cc1` (configuration not stated): the INHIBITION is recorded as 34.5%.
Then `CCCS(=O)(=O)CCSc1cccc(C#N)c1`, with -113%; and `COc1cccc(-c2ccnc(C3CCNCC3)c2)c1`, with -73.8%.
As for `CN(C)c1ncc(CNC(=O)Nc2ccccc2C(F)(F)F)n1C`, the INHIBITION is reported as -113%.
In the case of `Cc1cc(N(C)CCCn2cccn2)nc(N)n1` it was 26.7%.
Then `CCCc1cncnc1N1CCC2(CCC(=O)N(CCCO)C2)CC1`, with -6.89%.
As for `COCCNC(=O)[C@H]1C[C@@H]2CCN(Cc3nccs3)C[C@H]2O1`, the INHIBITION is -127%.
For `O=C(NCCCN1CCOCC1)C(OC1CCCC1)c1ccccc1` (configuration not stated), the INHIBITION was 53.1%.
Then `CC(C)NC(=O)N1CC[C@@H](N(C)C)[C@@H]1Cc1ccccc1`, with 16.7%.
Then `CC(C)c1nc(CN(C)C2CCN(CCNS(C)(=O)=O)C2)no1` (configuration not stated), with -20.9%; and `COc1ccc(C(=O)NCc2ccco2)nn1`, with -126%; and `CCC1CN(Cc2c(O)ccc3oc4c(c23)CCCC4)CCO1` (configuration not stated), with 60%.
Then `COCCN1CCC2(CC1)CC(NC(=O)C(C)C)c1ccccc1O2` (configuration not stated), with -12.4%.
As for `CC(C)(C)n1nnnc1CN(Cc1ccccc1)Cc1ccc(Cl)cc1`, the INHIBITION is recorded as 67.5%.
In the case of `CN(Cc1ccncc1)Cc1nccn1Cc1ccccc1` it was -37.9%; in that of `CCc1cnc(CN(C)C(=O)Nc2cnn(CC3CCCO3)c2)s1` (configuration not stated), -48.8%.
For the molecule `O=C(NCCN1CCC(c2cccs2)CC1)c1ccc(F)cc1Cl`, the INHIBITION was -19.5%.
Take `CCOc1ccc(N2CCCN=C2NC(=O)c2cccc(C)c2)cc1`: the INHIBITION was -77.5%.
For `CN1CCOC(CNCc2csc(C3CCCC3)n2)C1` (configuration not stated), the INHIBITION is recorded as -14.3%.
In the case of `Cc1cc(N2CCC(c3ncc[nH]3)CC2)c2ccccc2n1`, the INHIBITION is listed as 62.6%.
